These sequences were tested against HMP19 (assay: pooled miR-30 sensor sort-seq; sequence = guide strand). Conditions: shRNA.
TTGGTTCCCTTCTCGCTGGGGT gave a sensor-assay potency score (higher = more potent) of 0.36. Work on TTCTTGTCTTCACAATCACCTT yielded a sensor-assay potency score (higher = more potent) of -1.21. With TAAGTGATTAACCTCCAAGGGA the sensor-assay potency score (higher = more potent) was -0.21. TCTTGTCTTCACAATCACCTTT showed a sensor-assay potency score (higher = more potent) of -0.0794. With TTGTACATGAGCCTGACTCGGC the sensor-assay potency score (higher = more potent) was -0.338. TTATAGACGAATCCCTCTGGGC was tested, and the sensor-assay potency score (higher = more potent) was -0.74. TACAGTGTTGTCTTGTAACTGG was tested, and the sensor-assay potency score (higher = more potent) was -0.189. Work on TAAACCACCAGGAACACGATGC yielded a sensor-assay potency score (higher = more potent) of -0.408. Sequence TTGTTCTTCTGTTCCGGCTGAT has a sensor-assay potency score (higher = more potent) of 0.313. Work on TTCACAATCACCTTTTCTGGAG yielded a sensor-assay potency score (higher = more potent) of -0.586. Sequence TATCGGTTCAGACAACTCCAGC has a sensor-assay potency score (higher = more potent) of -1.43. For TTCGGCACCCGGAACTTCCCTT, the sensor-assay potency score (higher = more potent) was -0.311.

The sequences below were run against HMX2 in the same assay as above. Conditions: shRNA.
With ATGGACTGGATGGTGAAGCTGG the sensor-assay potency score (higher = more potent) was -1.05. Work on TCCGAGGACACGGACAGGCTGC yielded a sensor-assay potency score (higher = more potent) of -1.46. In the case of TGTATAGGTTGTAGAGAGGTAA, the sensor-assay potency score (higher = more potent) is reported as -0.622. Sequence TTCTCTTCTTTAAAGTCCGAGT has a sensor-assay potency score (higher = more potent) of -1. TTAAAGTCCGAGTGCGAAGGAG gave a sensor-assay potency score (higher = more potent) of -0.61. For TTCTTTAAAGTCCGAGTGCGAA, the sensor-assay potency score (higher = more potent) was -1.59. Work on TAAAGTCCGAGTGCGAAGGAGA yielded a sensor-assay potency score (higher = more potent) of -1.28. TGGAACCAAGTCTTTACCTGGG was tested, and the sensor-assay potency score (higher = more potent) was -0.326. Work on TCTTCTTCTTGGCCGCGCCGGC yielded a sensor-assay potency score (higher = more potent) of -1.36. With TTTCTCTTCTTTAAAGTCCGAG the sensor-assay potency score (higher = more potent) was -0.831. TCGAGCTGGTACACCTGGCTGC gave a sensor-assay potency score (higher = more potent) of -0.393. Work on TGAAGCTGGAGACGCCACCGGC yielded a sensor-assay potency score (higher = more potent) of -0.77.

What follows are sequences tested against HNF1A in the same assay as above. Conditions: shRNA.
In the case of TTCTGTACTCAGCAGGCTGTGG, the sensor-assay potency score (higher = more potent) is reported as -0.687. Work on TTGTAGACACGCACCTCCGTGA yielded a sensor-assay potency score (higher = more potent) of -0.58. With TAGCGTCTCTCGCTCCTCCTTG the sensor-assay potency score (higher = more potent) was -0.628. For TACAGCACCAGGCTGCTGGAGG, the sensor-assay potency score (higher = more potent) was -0.908. ATCGTCGTCCGTCTCGTCCTCG gave a sensor-assay potency score (higher = more potent) of -0.832. Sequence TGAGCTCTGGTACAGCACCAGG has a sensor-assay potency score (higher = more potent) of -1.55. In the case of ATGAAGGTCTCGATGACGCTGT, the sensor-assay potency score (higher = more potent) is reported as 0.222. TTGCTGGAGTCTGAGCTCTGGT showed a sensor-assay potency score (higher = more potent) of -1.14. Sequence TGGTTGGTAGCTCATCACCTGT has a sensor-assay potency score (higher = more potent) of -1.74. With TTGATGACCGGCACACTCTGTG the sensor-assay potency score (higher = more potent) was 0.355. TAGGACTTGACCATCTTCGCCA gave a sensor-assay potency score (higher = more potent) of 0.419. For TACTTCTGCAGTCTCACTGGTC, the sensor-assay potency score (higher = more potent) was -0.169.

The sequences below were run against HNRNPL in the same assay as above. Conditions: shRNA.
With TTGTGTAGTCCCAAGTATCCTG the sensor-assay potency score (higher = more potent) was 0.0698. Work on TTGAACACATTCAAGCGTGTAG yielded a sensor-assay potency score (higher = more potent) of 0.215. Sequence TCTTGAACACATTCAAGCGTGT has a sensor-assay potency score (higher = more potent) of 0.0553. For TTAAAAGTGAAGGTTAATCTTG, the sensor-assay potency score (higher = more potent) was -0.688.
Also: reference of the scale not given here.
